PubChem BioAssay AID1159580 (chemical genetic matrix, 2015)
Where “and” joins values, the source holds several entries; their conditions need not be identical. Equal values may be shown once. Among all 5,500 compounds or so, about 2,000 (36%) were called active. Inconclusive results (about 18%) are left out. Rule as the data show it: active = normalized growth mostly below about 0.91 (no sharp cut-off); inconclusive = no clear call, values can overlap the other calls; inactive = mostly above about 0.92. This is one part of the list.

Experiment: chemical genetic growth profiling, strain panel (AID 1159580);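 also: tested at 20 µM; growth read once vehicle control cultures reached saturation at 30 °C; 1 = growth at the plate median or of vehicle wells; lower values mean less growth of the strain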
Settings: growth OD

Measured: normalized growth

CC1OC1P(=O)(O)O (stereo unspecified)
inactive: S. cerevisiae deletion strains, locus YKL009W, strain mrt4, hits give low values 0.991 | S. cerevisiae deletion strains, locus YKL068W, hits give low values 0.988 | S. cerevisiae deletion strains, locus YKL085W, strain MDH1 (second series), hits give low values 0.978 | S. cerevisiae deletion strains, locus YKL085W, strain MDH1, hits give low values 0.978 | S. cerevisiae deletion strains, locus YKL160W, strain elf1, hits give low values 0.971 | S. cerevisiae deletion strains, locus YKL190W, strain CNB1, hits give low values 1 | S. cerevisiae deletion strains, locus YKR001C, strain vps1, hits give low values 0.992 | S. cerevisiae deletion strains, locus YKR026C, strain gcn3, hits give low values 1 | S. cerevisiae deletion strains, locus YKR091W, strain srl3, hits give low values 0.988 | S. cerevisiae deletion strains, locus YLL001W, strain dnm1, hits give low values 0.982 | S. cerevisiae deletion strains, locus YLL026W, hits give low values 0.985 | S. cerevisiae deletion strains, locus YLL041C, strain sdh2, hits give low values 0.999 | S. cerevisiae deletion strains, locus YLR027C, strain aat2, hits give low values 0.975 | S. cerevisiae deletion strains, locus YLR039C, strain RIC1, hits give low values 0.991 | S. cerevisiae deletion strains, locus YLR058C, strain SHM2, hits give low values 0.996 | S. cerevisiae deletion strains, locus YLR102C, strain apc9, hits give low values 0.99 | S. cerevisiae deletion strains, locus YLR221C, strain rsa3, hits give low values 0.974 | S. cerevisiae deletion strains, locus YLR258W, strain gsy2, hits give low values 0.979 | S. cerevisiae deletion strains, locus YLR262C, strain YPT6 (second series), hits give low values 0.987 | S. cerevisiae deletion strains, locus YLR262C, strain YPT6, hits give low values 0.956 | S. cerevisiae deletion strains, locus YLR268W, strain sec22, hits give low values 0.986 | S. cerevisiae deletion strains, locus YLR320W, strain mms22, hits give low values 0.958 | S. cerevisiae deletion strains, locus YLR330W, strain CHS5, hits give low values 0.992 | S. cerevisiae deletion strains, locus YLR342W, strain FKS1 (second series), hits give low values 0.963 | S. cerevisiae deletion strains, locus YLR342W, strain FKS1, hits give low values 0.983 | S. cerevisiae deletion strains, locus YLR357W, strain rsc2, hits give low values 0.954 | S. cerevisiae deletion strains, locus YLR370C, strain arc18, hits give low values 0.999 | S. cerevisiae deletion strains, locus YLR371W, strain rom2, hits give low values 0.977 | S. cerevisiae deletion strains, locus YLR384C, strain iki3, hits give low values 0.995 | S. cerevisiae deletion strains, locus YLR418C, strain cdc73, hits give low values 0.963 | S. cerevisiae deletion strains, locus YML016C, strain PPZ1, hits give low values 0.99 | S. cerevisiae deletion strains, locus YML032C, strain rad52, hits give low values 0.997 | S. cerevisiae deletion strains, locus YML120C, strain ndi1, hits give low values 0.998 | S. cerevisiae deletion strains, locus YML124C, strain tub3, hits give low values 0.992 | S. cerevisiae deletion strains, locus YMR058W, strain fet3, hits give low values 0.998 | S. cerevisiae deletion strains, locus YMR078C, strain ctf18, hits give low values 0.982 | S. cerevisiae deletion strains, locus YMR125W, strain sto1, hits give low values 1.01 | S. cerevisiae deletion strains, locus YMR129W, hits give low values 1.01 | S. cerevisiae deletion strains, locus YMR205C, strain PFK2, hits give low values 0.962 | S. cerevisiae deletion strains, locus YMR223W, strain ubp8, hits give low values 0.971 | S. cerevisiae deletion strains, locus YMR231W, strain pep5, hits give low values 0.991 | S. cerevisiae deletion strains, locus YMR263W, strain SAP30, hits give low values 1.01 and 1 | S. cerevisiae deletion strains, locus YMR307W, strain GAS1, hits give low values 0.94 | S. cerevisiae deletion strains, locus YNL067W, strain RPL9B, hits give low values 1.03 | S. cerevisiae deletion strains, locus YNL071W, strain lat1, hits give low values 1 | S. cerevisiae deletion strains, locus YNL128W, strain TEP1, hits give low values 0.986 | S. cerevisiae deletion strains, locus YNL153C, strain GIM3, hits give low values 1.15 | S. cerevisiae deletion strains, locus YNL175C, strain NOP13, hits give low values 0.984 | S. cerevisiae deletion strains, locus YNL197C, strain WHI3, hits give low values 0.988 | S. cerevisiae deletion strains, locus YNL209W, strain ssb2, hits give low values 0.981 | S. cerevisiae deletion strains, locus YNL224C, strain SQS1, hits give low values 0.983 | S. cerevisiae deletion strains, locus YNL233W, strain BNI4, hits give low values 1 | S. cerevisiae deletion strains, locus YNL248C, strain rpa49, hits give low values 1.03 | S. cerevisiae deletion strains, locus YNL250W, strain rad50, hits give low values 0.952 | S. cerevisiae deletion strains, locus YNL271C, strain bni1, hits give low values 0.993 | S. cerevisiae deletion strains, locus YNL298W, strain CLA4, hits give low values 0.994 | S. cerevisiae deletion strains, locus YNL307C, strain MCK1, hits give low values 0.98 | S. cerevisiae deletion strains, locus YNL322C, strain KRE1 (second series), hits give low values 0.967 | S. cerevisiae deletion strains, locus YNL322C, strain KRE1, hits give low values 0.996 and 0.98 | S. cerevisiae deletion strains, locus YNR049C, strain mso1, hits give low values 1 | S. cerevisiae deletion strains, locus YNR052C, strain pop2, hits give low values 0.978 | S. cerevisiae deletion strains, locus YOL006C, strain TOP1, hits give low values 1.02 | S. cerevisiae deletion strains, locus YOL012C, strain htz1 1.02 | S. cerevisiae deletion strains, locus YOL147C, strain pex11, hits give low values 0.98 | S. cerevisiae deletion strains, locus YOR001W, strain rrp6, hits give low values 0.971 | S. cerevisiae deletion strains, locus YOR061W, strain CKA2, hits give low values 0.987 | S. cerevisiae deletion strains, locus YOR069W, strain VPS5, hits give low values 0.992 | S. cerevisiae deletion strains, locus YOR070C, strain gyp1, hits give low values 0.981 | S. cerevisiae deletion strains, locus YOR080W, strain dia2, hits give low values 1 | S. cerevisiae deletion strains, locus YOR083W, strain WHI5 (second series), hits give low values 0.997 | S. cerevisiae deletion strains, locus YOR083W, strain WHI5, hits give low values 0.95 | S. cerevisiae deletion strains, locus YOR106W, strain vam3, hits give low values 0.986 | S. cerevisiae deletion strains, locus YOR136W, strain idh2, hits give low values 0.994 | S. cerevisiae deletion strains, locus YOR144C, strain elg1, hits give low values 0.989 | S. cerevisiae deletion strains, locus YOR184W, strain ser1, hits give low values 0.972 | S. cerevisiae deletion strains, locus YOR265W, strain rbl2, hits give low values 0.977 | S. cerevisiae deletion strains, locus YOR270C, strain vph1, hits give low values 1.07 | S. cerevisiae deletion strains, locus YOR290C, strain snf2, hits give low values 0.992 | S. cerevisiae deletion strains, locus YOR316C, strain cot1, hits give low values 0.993 | S. cerevisiae deletion strains, locus YPL051W, strain arl3, hits give low values 0.977 | S. cerevisiae deletion strains, locus YPL055C, strain LGE1, hits give low values 1.06 | S. cerevisiae deletion strains, locus YPL078C, strain atp4, hits give low values 0.993 | S. cerevisiae deletion strains, locus YPL106C, strain sse1, hits give low values 0.959 | S. cerevisiae deletion strains, locus YPL240C, strain hsp82, hits give low values 0.997 | S. cerevisiae deletion strains, locus YPL241C, strain CIN2, hits give low values 0.996 | S. cerevisiae deletion strains, locus YPR119W, strain clb2, hits give low values 0.99 | S. cerevisiae deletion strains, locus YPR141C, strain kar3, hits give low values 0.985 | S. cerevisiae deletion strains, locus YPR163C, strain tif3, hits give low values 0.979 | S. cerevisiae deletion strains, locus YPR167C, strain met16, hits give low values 0.987 | S. cerevisiae deletion strains, strain wtn01, hits give low values 0.967 | S. cerevisiae strains, strain wild type, hits give low values 1
